The source of these data is PubChem BioAssay (NCATS).

Records with an inconclusive call do not appear. Activity calls are given as the source filed them. The call rests on the fitted dose curve; in most records, active means well fitted cell-killing curve with a large enough effect; inconclusive means small, poorly fitted or top-dose-only effect; inactive means no such curve, though single readings can be large or run the other way.
On the % scale 0 is the no-effect control and ±100 the full control effect.

This assay is described as follows: qHTS of pediatric cancer cell lines to identify multiple opportunities for drug repurposing: Primary screen for MG 63 (6-TG R) cells (AID 1347105). Further: nearly all actives have a fitted effect of over 50% in size. Particulars: MG 63 (6-TG R) viability, CellTiter-Glo, 48 h; series mostly up to 46 µM; activity change, negative = cytotoxic: at the top concentration. The source says:
Drug repurposing or repositioning has been offered as a strategy for drug development in oncology programs. This approach has special potential for childhood cancers and other rare or orphan diseases, where the expected return on new drug development has been a disincentive to pharmaceuticals. […] In this project we exploit the poly-pharmacology of drugs to discover new indications via phenotypic screening of a panel of 19 well-characterized cell lines derived from solid tumors seen in children and adolescents. The goal is to identify approved drugs with previously unrecognized anticancer properties that has the potential to reveal new mechanisms and biological processes involved in carcinogenesis or drug resistance. We employed a titration-based paradigm (quantitative high-throughput screening or qHTS), where all compounds were tested at multiple concentrations for their effect on cell viability. Concentration-response curves (CRCs) were derived directly from the primary screen, and both potency and efficacy values were used to identify compounds with robust bioactivity profiles. We screened the NIH Chemical Genomics Center (NCGC) Pharmaceutical Collection (NPC) and Mechanism Interrogation Plate (MIPE) small molecule collections of approved and investigational compounds against these cell lines; and measured metabolically active cells after 48 hours of compound treatment as a proxy for cell viability. […] Assay Submitter: Nathalia J. Martinez, National Center for Advancing Translational Sciences, National Institutes of Health, Rockville, MD, USA; email: natalia.martinez@nih.gov Shen, M et al. Quantitative high-throughput phenotypic screening of pediatric cancer cell lines identifies multiple opportunities for drug repurposing. Oncotarget 2017 Dec 19;9(4):4758-4772. PMID 29435139.
The cells were obtained from University of North Carolina (UNC), Pediatric Preclinical Testing Program (PPT), and Coriell Institute (CI). qHTS cell viability assay: Cells were assayed in growth media at a density of 500-1,000 cells/well. Five microliters of cells were dispensed into 1,536-well, white, solid-bottom, TC-treated plates (Greiner Bio One) using a multidrop dispenser and incubated at 37 degrees C, 5% CO2, under a humidified atmosphere for 5 hours. Twenty-three nanoliters of compounds and controls (neutral control DMSO or positive control bortezomib at final concentration of 2.3 µM) were subsequently transferred by Kalypsys pintool. For primary screens, the MIPE collection was tested at 11-point dilutions (final concentrations range from 0.78 nM to 46 µM) and the NPC collection at 8-point dilutions (final concentrations range from 0.59 nM to 46 µM). Compounds tested in follow-up screens were assayed at 11-point dilutions. Cells were incubated for 48 hours, followed by addition of 3 µL of CellTiter-Glo (Promega). After a 15 min incubation at room temperature, samples were analyzed for luminescence intensity using a ViewLux High-throughput CCD imager equipped with clear filters.
In general terms: Quantitative high-throughput screening tests each substance at several concentrations.
`O=S1(=O)OC(c2ccc(O)cc2)(c2ccc(O)cc2)c2ccccc21`: the “activity change, negative = cytotoxic” value is -12.6% (inactive).

Consider `O=C1c2ccccc2S(=O)(=O)N1CCCCN1CCN(c2ncccn2)CC1`, for which the “activity change, negative = cytotoxic” value was -6.98% (inactive).

For `C[C@H]1COc2c(C3(N)CC3)c(F)cc3c(=O)c(C(=O)O)cn1c23`, the “activity change, negative = cytotoxic” value was 30.2% (inactive).

As to `CCOC(=O)OC(C)OC(=O)[C@@H]1N2C(=O)[C@@H](NC(=O)[C@H](N)c3ccccc3)[C@H]2SC1(C)C` (stereo not given in full), the “activity change, negative = cytotoxic” value is -6.77% (inactive).

As to `CC(C)CCCC(C)CCCC(C)CCCCC(C)CCCC(C)CCCC(C)C` (stereo not given), the “activity change, negative = cytotoxic” value is -14.2% (inactive).

As for `O=C(O)Cc1cn(-c2ccccc2)nc1-c1ccc(Cl)cc1`, the “activity change, negative = cytotoxic” value was -22.7% (inactive).

As for `NS(=O)(=O)c1ccc(NC(=O)CCC(=O)O)cc1`, the “activity change, negative = cytotoxic” value is -7.54% (inactive).

As for `OCc1ccc(Cl)cc1Cl`, the “activity change, negative = cytotoxic” value was -17.5% (inactive).

Turning to `O=C(CCBr)N1CCN(C(=O)CCBr)CC1`, the “activity change, negative = cytotoxic” value is -14.7% (inactive).

As to `CCN(CC)CCc1nc(-c2ccccc2)no1`, the “activity change, negative = cytotoxic” value is -3.98% (inactive).

Turning to `CCCCCC(N)=O`, the “activity change, negative = cytotoxic” value is -12% (inactive).

Turning to `O=C(Cn1ccnc1[N+](=O)[O-])NCc1ccccc1`, the “activity change, negative = cytotoxic” value is 56.5% (inactive).

With `Nc1ccncc1N`, the “activity change, negative = cytotoxic” value was -20.4% (inactive).

For the compound `CC(=O)NS(=O)(=O)c1ccc(N)cc1`, the “activity change, negative = cytotoxic” value is -19.1% (inactive).

As to `Cc1cc(NC(=O)C2=C(O)c3ccccc3S(=O)(=O)N2C)no1`, the “activity change, negative = cytotoxic” value was -9.99% (inactive).

Take `CC1CCN(CCCC(=O)c2ccc(F)cc2)CC1`: the “activity change, negative = cytotoxic” value is -18% (inactive).

On to `CC(C)=CCC[C@@](C)(O)[C@H]1CC=C(C)CC1`, for which the “activity change, negative = cytotoxic” value was -10.5% (inactive).

For the compound `CCCNC(C)C(=O)Nc1c(C)csc1C(=O)OC` (stereo not given), the “activity change, negative = cytotoxic” value is 2.76% (inactive).

As to `O=C(O)[C@@H]1[C@H]2C[C@H]3c4[nH]c5ccccc5c4CCN3C[C@@H]2CC[C@@H]1O`, the “activity change, negative = cytotoxic” value was -1.72% (inactive).

For `CC1(C)[C@@H](OC(=O)CCC(=O)O)CC[C@]2(C)[C@H]3C(=O)C=C4[C@@H]5C[C@@](C)(C(=O)O)CC[C@]5(C)CC[C@@]4(C)[C@]3(C)CC[C@@H]12`, the “activity change, negative = cytotoxic” value is 17% (inactive).

For the compound `NC(=O)CC[C@@H](N)C(=O)O`, the “activity change, negative = cytotoxic” value was 9.1% (inactive).

For `CC1CCc2cc(F)cc3c(=O)c(C(=O)O)cn1c23` (stereo not given), the “activity change, negative = cytotoxic” value is -7.78% (inactive).

With `CCCCCCCCCCC(CO)CCCCCCCC` (stereo not given), the “activity change, negative = cytotoxic” value is -9.05% (inactive).

Consider `Cc1cccc(C(=O)O)c1O`, for which the “activity change, negative = cytotoxic” value was -18.4% (inactive).

For `CNCc1ccccc1`, the “activity change, negative = cytotoxic” value is 2.26% (inactive).

In the case of `Cc1ccccc1N=Nc1ccc(N=Nc2c(O)ccc3ccccc23)c(C)c1`, the “activity change, negative = cytotoxic” value was -15.3% (inactive).

With `CCCNC(C)(C)COC(=O)c1ccccc1`, the “activity change, negative = cytotoxic” value was -8.95% (inactive).

Turning to `CO[C@@]1(NC(=O)C(C(=O)O)c2ccc(O)cc2)C(=O)N2C(C(=O)O)=C(CSc3nnnn3C)CO[C@@H]21` (stereo not given in full), the “activity change, negative = cytotoxic” value is 5.12% (inactive).

Regarding `C[C@@H](N)C(=O)O`, the “activity change, negative = cytotoxic” value was 8.8% (inactive).

On to `CN1C[C@@H]2C[C@H]1CN2c1cc2c(cc1F)c(=O)c(C(=O)O)cn2C1CC1`, for which the “activity change, negative = cytotoxic” value is 46.8% [at 16.1 µM] (inactive).

`O=C(/C=C/c1ccccc1)OCc1ccccc1`: the “activity change, negative = cytotoxic” value was -17.2% (inactive).

As to `O=C(NCCCN1CCOCC1)c1ccc(Cl)cc1`, the “activity change, negative = cytotoxic” value is -11.4% (inactive).

With `C=CCOc1ccccc1OCC(O)CNC(C)C` (stereo not given), the “activity change, negative = cytotoxic” value was 18.4% (inactive).

Consider `CC(O)CCCCn1c(=O)c2c(ncn2C)n(C)c1=O` (stereo not given), for which the “activity change, negative = cytotoxic” value is -2.7% (inactive).

Turning to `Cc1ncc(CO)c(CN)c1O`, the “activity change, negative = cytotoxic” value is 1.38% (inactive).

With `c1ccc2[nH]ccc2c1`, the “activity change, negative = cytotoxic” value was -11.3% (inactive).

As to `CC(=O)NCc1c(I)c(NC(C)=O)c(I)c(C(=O)O)c1I`, the “activity change, negative = cytotoxic” value is 7.87% (inactive).

As for `Cc1c(NC(C)C)c(=O)n(-c2ccccc2)n1C`, the “activity change, negative = cytotoxic” value is -2.19% (inactive).

`CC(=O)OC[C@H]1O[C@@](COC(C)=O)(O[C@H]2O[C@H](COC(C)=O)[C@@H](OC(C)=O)[C@H](OC(C)=O)[C@H]2OC(C)=O)[C@@H](OC(C)=O)[C@@H]1OC(C)=O`: the “activity change, negative = cytotoxic” value is -5.16% (inactive).

Consider `CCN(CC)C(=O)c1cccc(C)c1`, for which the “activity change, negative = cytotoxic” value was -1.12% (inactive).
